The values below come from PubChem BioAssay (EPA / NIEHS).

Structures are written as SMILES. Records with an inconclusive call do not appear. Active and inactive are the calls of the source. How the source made its calls: active means hit-call score of the fitted dose curve at least 0.9, where 1 is the maximum; inconclusive means response in the unintended direction; inactive means score below 0.9.

Read-out in this experiment: xenobiotic metabolism (CYP2C9), CYP2C9 (gene 1559)
The experiment in a line: CLD_CYP2C9_6hr: CellzDirect (CLD) Gene Expression Assay for xenobiotic metabolism (CYP2C9) at 6 hours (AID 2283664). The protocol:
CLD_6hr is a cell-based, multiplexed-readout assay that uses hepatocyte, a human liver primary cell, with measurements taken at 6 hours after chemical dosing in a 96-well plate.CLD_CYP2C9_6hr is one of 16 assay component(s) measured or calculated from the CLD_6hr assay. It is designed to make measurements of mRNA induction, a form of inducible reporter, as detected with chemiluminescence signals by Quantitative Nuclease Protection Assay (qNPA) technology.Data from the assay component CLD_CYP2C9_6hr was analyzed at the endpoint, CLD_CYP2C9_6hr, in the positive analysis fitting direction relative to DMSO as the negative control and baseline of activity. Using a type of inducible reporter, gain-of-signal activity can be used to understand changes in the reporter gene as they relate to the gene CYP2C9. Furthermore, this assay endpoint can be referred to as a primary readout. To generalize the intended target to other relatable targets, this assay endpoint is annotated to the cyp intended target family, where subfamily is xenobiotic metabolism.
Human hepatocyte cultures were treated daily for two consecutive days with fresh dosing solutions containing appropriate concentrations of the 320 ToxCast chemicals (chemical identities were blinded to CellzDirect and other ToxCast collaborators), vehicle control (0.2% DMSO), and positive control inducers as summarized in Table 1. Due to the large number of treatment groups and chemicals examined, the ToxCast chemicals were divided into two groups (spanning two independent cultures of hepatocytes from separate donor preparations (Hu778: ToxCast plates 1 and 2; Hu776: ToxCast plates 3 and 4). Each preparation of human hepatocyte cultures was treated with respective vehicle control, medium only control, set of six positive controls/reference chemicals for the five hepatic receptor pathways, and a subset of eight of the ToxCast chemicals (indoxacarb, pyrithiobac-sodium, norflurazon, cyhalofop-butyl, methomyl, thiram, acetochlor, and propiconazole). These replicate data, coupled with internal replicates designed within the blinded ToxCast chemical library, provided additional data to evaluate interindividual differences between hepatocyte preparations and their potential impact on chemical profiles.Cell morphology and integrity were evaluated using phase-contrast microscopy as an indicator of hepatocyte cell health (Tyson & Green, 1987). Cultures for each treatment group (i.e., media, vehicle [0.2% DMSO], positive control inducers [multiple concentrations], and the ToxCast chemicals [multiple concentrations]) were observed and cell morphology was assessed relative to vehicle control cultures at each harvest time point (0, 6, 24, or 48 h). […] Images were evaluated at the conclusion of the study to assess changes in cell integrity and account for the effects of chemical exposure on uncharacteristic changes in concentration-dependent gene expression profiles. The results from these determinations of apparent cytotoxicity were annotated (yes/no) alongside the corresponding qNPA data for reference.At the conclusion of each treatment period, hepatocyte cultures (96-well) were washed with 1 volume of HBSS, lysed by addition of 25 ul ArrayPlate lysis buffer (HTG, Tucson, AZ), and 70 ul/well of Denaturation Oil, denatured by incubation at 95C for 10 min, and frozen at approximately -70C until analysis by nuclease protection assay (qNPA) (Roberts et al., 2007). For qNPA analysis, cell lysates were thawed at 50C for approximately 30 min, qNPA probes were added, and samples were incubated at 95C for 10 min to begin the detection process by denaturing the target RNA, dissociating the duplexes and secondary structure hybridization. At the conclusion of the hybridization period, S1 nuclease reagent was added to each sample to digest all nonprotected nucleotides at 50C for 60-90 min. […]
On to `N#CSCSc1nc2ccccc2s1`, for which the AC50 (in general, the concentration giving half of the maximal activity seen) was 36.1 µM (active).

In the case of `COCCO`, the outcome was inactive.

For the compound `CC1(C)C(C=C(Cl)Cl)C1C(=O)OCc1cccc(Oc2ccccc2)c1` (stereo not drawn), the compound was classed as inactive.

As for `S=C(S)NCCNC(=S)S.[Mn+2].[S-]C([S-])=NCCN=C([S-])[S-].[Zn+2]`, the compound was classed as inactive.

In the case of `C#CCOC(=O)[C@@H](C)Oc1ccc(Oc2ncc(Cl)cc2F)cc1`, the compound was classed as inactive.

`CCCCC(CC)CN1C(=O)C2C3C=CC(C3)C2C1=O` (stereo not drawn): the call was inactive.

On to `COc1nc(C)nc(NC(=O)NS(=O)(=O)c2ccccc2OCCCl)n1`, for which the outcome was inactive.

Turning to `CCCCOC(=O)[C@@H](C)Oc1ccc(Oc2ccc(C(F)(F)F)cn2)cc1`, the result was inactive.

With `COC(=O)c1ccccc1S(=O)(=O)NC(=O)Nc1nc(OC(F)F)cc(OC(F)F)n1`, the compound was called inactive.

As for `CCOC(=O)COc1cc(-n2ncc(C(F)(F)F)c(C)c2=O)c(F)cc1Cl`, the call was inactive.

Take `COC(=O)CSc1cc(N=c2sc(=O)n3n2CCCC3)c(F)cc1Cl`: the compound was called inactive.

`CCOC(=O)C(C)Oc1ccc(Oc2cnc3cc(Cl)ccc3n2)cc1` (stereo not drawn): the compound was classed as inactive.

For the compound `CCCOC(=O)NCCCN(C)C`, the result was inactive.

For `CC(C)(c1ccc(O)cc1)c1ccc(O)cc1`, the compound was classed as inactive.

For `CCC(O)=C1C(=O)CC(C(=O)O)CC1=O` (stereo not drawn), the compound was classed as inactive.

For the compound `CCCCCOC(=O)COc1cc(N2C(=O)C3=C(CCCC3)C2=O)c(F)cc1Cl`, the result was inactive.

For `CC(C)(C)[C@@H](O)[C@@H](Cc1ccc(Cl)cc1)n1cncn1`, the compound was called inactive.

Regarding `CCCN(CCC)C(=O)SCC`, the compound was called inactive.
